Screens (PubChem BioAssay)
Compounds with a hit are over-represented: about 2.6% of the library has one in this group of screens.
A-T KAP1 phos: potential ataxia-telangiectasia treatments restoring KAP-1 phosphorylation. F2112 A-T fibroblasts, KAP-1 phosphorylation AlphaLISA; neocarzinostatin DNA damage 30 min before lysis. Potency, µM (top dose mostly 57.5 µM), for the others: at the highest dose activation, usual class: activators. actives 0.19% (n = 320,000). AID 485349; note: potency is the fitted concentration of half-maximal effect; % of control where 0% means no effect; nearly all actives have a fitted effect of over 45% in size
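hTERT-immortalized A-T patient fibroblasts (F2112), 500 cells/well in OPTI-MEM, 1% FBS, got compounds for 60 min, then NCS for 30 min at 37C. Lysates were then assayed for phospho-KAP-1 by AlphaLISA (anti-pKAP1 donor, anti-KAP1 acceptor beads), 6 hr at 25C.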
CCT chaperon mod: changes cytosolic chaperonin activity. purified chaperonin ATPase assay, HTRF ADP detection, 30 min. activity change, % (no concentration beside the values), hits read low. actives 0.3% (n = 360,000). AID 651819; in the data active = activity change below about -30%; note: % is set by controls: 0 for no effect and ±100 for the full control effect
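First, chaperonin was dispensed at 40 nM or 20 nM final depending on batch activity. Next, compounds were pinned at 76 uM and ATP added at 10 uM. After 30 min at 37 °C, ADP detection reagents ran 30 min at ambient temperature.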
Nrf2 activator: activates Nrf2 signaling; AREc32 ARE-luciferase reporter (MCF7-derived line), luminescence, 24 h; Potency, µM (top dose mostly 46.1 µM), without a hit: top-dose activation, most hits filed as activators; actives 0.31% (n = 410,000); note: potency is the fitted concentration of half-maximal effect; % of control where 0% means no effect; nearly all actives have a fitted effect of over 65% in size
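Reporter line AREc32 (ARE-Fluc), seeded overnight in OPTI-MEM with 5% FBS; compound pin-transferred, 24 hr at 37 deg C, 5% CO2; luminescent read-out.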
TCR activator: activates T cell receptor signaling | Potency, µM (highest dose often 9.22 µM), without a hit: at the top dose activation of IL-2 secretion, usual class: activators | 330,000 tested, under 10 active | primary human leukocytes, anti-CD3, IL-2 HTRF, 48 h; note: % of control where 0% means no effect
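HTRF read-out of IL-2 secretion: europium cryptate donor excited at 320nm, d2 acceptor emission at 665nm. Cells were primary human leukocytes incubated 48 hr with compounds and a-CD3 beads, supplying TCR signal only.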
A549 viability: kills or reduces viability of A549 cells in Nrf2 counter-screen; actives 0.16% (n = 390,000); A549 ARE-Fluc cells, CellTiter-Fluor viability, 18-24 h; Potency, µM (titrated, usually from 46 µM), for the others: at the top dose activity change, negative = cytotoxicity, usual class: inhibitors; note: potency is the fitted concentration of half-maximal effect; % is set by controls: 0 for no effect and ±100 for the full control effect
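A549 ARE-Fluc cells in 5% FBS OPTI-MEM, 5000 cells/well, rested 2 h then exposed to compounds in concentration-response for 18-24 h at 37 °C. Viability by CellTiter-Fluor fluorescence (Ex 405/Em 525) after 30 min; luciferase luminescence (BugLite, 15 min, RT) read afterwards.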
Nrf2 block: inhibitors of Nrf2 signaling; A549 ARE-Fluc reporter, luciferase luminescence, 18-24 h; Potency, µM (doses to about 46 µM), without a hit: at the highest dose activity change, negative = inhibition, actives largely listed as inhibitors; actives 2.1% (n = 360,000); note: potency is the fitted concentration of half-maximal effect; % is set by controls: 0 for no effect and ±100 for the full control effect; nearly all actives have a fitted effect of over 60% in size
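Reporter: ARE-Fluc in A549. Exposure: 18-24 h, 37 °C, 5% CO2, 5% FBS OPTI-MEM. Readouts: fluorescent cytotoxicity (CellTiter-Fluor), then luminescent Nrf2 signal after BugLite.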
* = called active by the depositor; ? = inconclusive; . = not tested or not shown; [ ] = dose if it differs, or a comment. Unless noted, calls come from the whole dose curve; as a rule, active = well fitted curve in the direction sought with a large enough effect; inconclusive = small, poorly fitted or top-dose-only effect, or another doubt; inactive = no such curve, though single readings can be large; an effect the other way counts as inactive or inconclusive.

SMILES	A-T KAP1 phos	CCT chaperon mod	Nrf2 activator	TCR activator	A549 viability	Nrf2 block
Cc1cccc(NS(=O)(=O)c2ccc(C(=O)NCC(c3ccco3)N3CCCCC3)cc2)c1C (stereo not given)	-7%	2	7%	8%	-26%	21µM*
Cc1cccc(N2CCN(CC(=O)Nc3nccs3)CC2)c1C	-4%	2	0%	6%	-23%	16µM*
COc1ccc(/C=C/c2nc3ccccc3c(=O)n2-c2cccc(C(F)(F)F)c2)cc1	.	.	3%	.	7%	.
CCN1CCN(Cc2ccc(NC(=O)c3ccc(C)c(NC(=O)c4cncc(-c5cccs5)c4)c3)cc2C(F)(F)F)CC1	.	-1	-3%	4%	?	8.2µM*
O=C1C=CC(=O)N1Cc1ccncc1	.	2	0%	-2%	-1%	14%
Cc1ccc(NC(=O)c2cnc(SCC(=O)N3CCCc4ccccc43)n(C)c2=O)cc1	.	.	0%	.	1%	.
Cc1ccc([N+](=O)[O-])cc1S(=O)(=O)Nc1ccc(C(=O)NCC2CCCO2)cc1 (stereo not given)	-1%	-2	0%	1%	0%	-8%
Clc1cccc(Cl)c1C1Nc2cccc3cccc(c23)N1	-1%	0	?	7%	?	9.2µM*
COc1cccc(C(=O)c2c[nH]c(C(=O)NCc3ccco3)c2)c1	4%	-42*	6%	-3%	-3%	.
COc1cc(NC(=O)c2cc3c(C)nc4ccccc4c3o2)cc(OC)c1OC	4%	0	3%	-1%	3%	-21%
Cc1cc(C)c2oc(-c3cccc(NC(=O)c4ccc(Br)o4)c3)nc2c1	.	.	8%	.	3%	3%
CN(c1ccc(F)cc1)S(=O)(=O)c1ccc(Cl)c(C(=O)OCC(=O)NCc2ccco2)c1	0%	-31*	-1%	-1%	0%	-12%
COc1ccc(N2CCN(C(=O)c3ccc(N(C)S(=O)(=O)c4ccc(OC)cc4)cc3)CC2)cc1	0%	2	3%	-4%	10%	26µM*
Clc1ccc(-c2csc(=Nc3cccnc3)n2CCCn2ccnc2)cc1Cl	-8%	-1	-1%	4%[46.1 µM]	-8%	?
Nc1ncc(Br)cc1S(=O)(=O)NCCC(=O)N1CCN(c2ncccn2)CC1	9%	0	0%	.	-16%	18µM*
S=c1[nH]nc(-c2ccc3ccccc3n2)n1-c1ccccc1	0%	-69*	6%	4%[46.1 µM]	7%	-6%
O=C(c1ccc2c(c1)N(Cc1ccccc1)C(=O)c1ccccc1S2(=O)=O)N1CCc2ccccc21	.	.	6%	.	-8%	10%
CCOc1ccc(NS(=O)(=O)c2ccc(C(=O)N(C)Cc3cccc(OC)c3OC)cc2)cc1	1%	2	3%	5%	-7%	15µM*
CCCN1CNc2c(c(=O)[nH]c(=S)n2CCc2cccc(OC)c2OC)C1	.	.	.	.	9%	7%
CCn1c(C(=O)N2CCCC(C(=O)NCCc3ccc(C)cc3)C2)cc2sccc21 (stereo not given)	-1%	-4	-2%	3%	-15%	?
O=C(N/N=C/c1ccc([N+](=O)[O-])o1)c1ccc(O)cc1	-19%	0	-2%	1%	21µM*	21µM*
O=C(O)/C=C/c1ccc(S(=O)(=O)Nc2ccc(OCc3ccccc3)cc2)cc1	-3%	1	0%	-1%	-2%	7%
COc1ccc(C)cc1NC(=O)C(Sc1nnc(-c2ccncc2)n1-c1ccc(Cl)cc1)c1ccccc1 (stereo not given)	5%	-2	4%	-14%[46.1 µM]	-1%	26µM*
O=C(Nc1ccc(S(=O)(=O)N2CCc3ccccc32)cc1)c1ccco1	-9%	0	7%	.	0%[1.84 µM]	23µM*
O=C(Nc1ccccc1)N1N=CCC1c1ccccc1 (stereo not given)	4%	2	0%	0%	-2%	2%
CCN(Cc1ccccc1)S(=O)(=O)c1ccc(C(=O)Nc2nnc(C3CC3)o2)cc1	-3%	-1	-2%	6%	-19%	8.2µM*
O=C(NC(=S)Nc1cccc(O)c1)c1ccco1	7%	-1	11µM*	-30%	2%	?
C=CCC(=O)N1CCCC(CO)(Cc2ccc(F)cc2F)C1 (stereo not given)	-2%	2	0%[9.22 µM]	-5%	5%	-12%
